# High-throughput results: PubChem, National Center for Advancing Translational Sciences (NCATS)
# Tau fluor counter: Counterscreen qHTS for Inhibitors of Tau Fibril Formation, Fluorescence Polarization. Potency, µM (highest dose often 57.7 µM). 280,000 tested, 0.93% active. tau K18 P301L Alexa594 fluorescence, heparin fibrillization; also: nearly all actives have a fitted effect of over 55% in size
#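 Human K18 P301L tau (15 uM unlabeled plus 0.24 uM Alexa 594-labeled, final) in 100 mM sodium acetate pH 7 was mixed with compound and 20 uM heparin and incubated 6 hr at 37 C.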
# Tau fibril ThT: qHTS for Inhibitors of Tau Fibril Formation, Thioflavin T Binding; Microtubule-associated protein tau (Homo sapiens), P10636; 270,000 tested, 2.1% active; Potency, µM (top dose mostly 57.4 µM), most hits filed as inhibitors; recombinant tau K18 P301L, heparin-induced fibrillization, ThT fluorescence; also: nearly all actives have a fitted effect of over 55% in size
# Target sequence (P10636 561-689 P618L limits assumed): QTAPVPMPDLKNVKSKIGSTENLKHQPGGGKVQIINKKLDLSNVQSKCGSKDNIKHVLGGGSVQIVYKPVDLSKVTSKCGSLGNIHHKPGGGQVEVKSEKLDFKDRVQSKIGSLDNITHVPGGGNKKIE
#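 ThT emission at 510 nm, taken 1 hr after adding 30 uM dye, quantifies aggregates formed when 20 uM heparin acts on human tau K18 P301L for 6 hr at 37 C.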
# ALDH1A1 inh: qHTS Assay for Inhibitors of Aldehyde Dehydrogenase 1 (ALDH1A1) | 220,000 tested, 7.3% active | Aldehyde dehydrogenase 1A1 (Homo sapiens), P00352 | AID 1030, 2008 | Potency, µM (series often up to 75.3 µM), usual class: inhibitors | Purified ALDH1A1, NADH fluorescence, propionaldehyde substrate; active = well fitted inhibition curve with a large enough effect, not every such curve was filed as active; inconclusive = small, poorly fitted or top-dose-only effect, or another doubt; inactive = no such curve, though single readings can be large or run the other way
# Tau FP inhib: qHTS for Inhibitors of Tau Fibril Formation, Fluorescence Polarization; Potency, µM (series often up to 57.7 µM), actives largely listed as inhibitors; AID 1468, 2008; 280,000 tested, 0.39% active; K18 P301L tau heparin fibrillization, Alexa594 FP, 6 h; also: nearly all actives have a fitted effect of over 55% in size
#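 Read-out: fluorescence polarization of Alexa 594-labeled tau (0.24 uM), 555 nm excitation, 632 nm emission. Mixtures held 15 uM unlabeled K18 P301L, compound and 20 uM heparin, pH 7 acetate buffer, incubated 6 hr at 37 C.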
# JMJD2E inh: qHTS Assay for Inhibitors of Human Jumonji Domain Containing 2E (JMJD2E). 230,000 tested, 1.6% active. Potency, µM (titrated, usually from 57.1 µM), most hits filed as inhibitors. AID 2147, 2009. JMJD2E catalytic domain, FDH-coupled NADH fluorescence (FDH is formaldehyde dehydrogenase). Lysine-specific demethylase 4E (Homo sapiens), B2RXH2; active = well fitted inhibition curve with a large enough effect, not every such curve was filed as active; inconclusive = small, poorly fitted or top-dose-only effect, or another doubt; inactive = no such curve, though single readings can be large or run the other way; also: nearly all actives have a fitted effect of over 50% in size
# HPGD block: qHTS Assay for Inhibitors of HPGD (15-Hydroxyprostaglandin Dehydrogenase); Potency, µM, actives largely listed as inhibitors; 15-hydroxyprostaglandin dehydrogenase [NAD(+)] (Homo sapiens), P15428; 150,000 tested, 4.3% active; purified HPGD, NADH fluorescence kinetic, PGE2 substrate; active = well fitted inhibition curve with a large enough effect, not every such curve was filed as active; inconclusive = small, poorly fitted or top-dose-only effect, or another doubt; inactive = no such curve, though single readings can be large or run the other way
# Target sequence (P15428 whole entry, looked up): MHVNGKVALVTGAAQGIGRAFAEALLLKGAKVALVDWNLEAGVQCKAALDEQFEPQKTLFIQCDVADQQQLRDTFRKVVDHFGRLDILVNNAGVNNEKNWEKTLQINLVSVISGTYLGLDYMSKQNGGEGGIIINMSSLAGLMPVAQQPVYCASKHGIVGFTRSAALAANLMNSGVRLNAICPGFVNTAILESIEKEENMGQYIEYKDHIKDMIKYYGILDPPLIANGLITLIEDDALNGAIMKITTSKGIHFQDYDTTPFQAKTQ
#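 20 nM HPGD preincubated 15 min at room temperature with compound in 50 mM Tris-HCl pH 8, 0.01% Tween 20. Started with 1 mM NAD+ and 30 uM prostaglandin E2; NADH fluorescence (360/450 nm) read 5 times over 30-s intervals, last minus first.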
# Hits are given with their value; – = inactive; ? = inconclusive; · = not tested or not shown; [ ] = another dose, or the depositor's remark. An excerpt weighted towards active compounds, which were near 9.9% of everything screened. Unless noted, calls follow the shape of the dose curve; as a rule, active = well fitted curve in the direction sought with a large enough effect; inconclusive = small, poorly fitted or top-dose-only effect, or another doubt; inactive = no such curve, though single readings can be large; an effect the other way counts as inactive or inconclusive.
SMILES,Tau fluor counter,Tau fibril ThT,ALDH1A1 inh,Tau FP inhib,JMJD2E inh,HPGD block
CCCn1c(C)nc2c(NCCCN(C)C)nc(C)nc21,–,–,–,–,–,–
CC(C)=C1C(=O)NN(c2cccc(Cl)c2)C1=O,–,?,–,–,–,7.9µM
CCSc1nnc(-c2cc(Br)ccc2N=Cc2c(C)[nH]n(-c3ccccc3)c2=O)c(=O)[nH]1,–,?,?,–,–,·
Cc1cccc(NC(=O)C(=O)NCC(c2ccc3c(c2)OCO3)N2CCN(c3ccccc3)CC2)c1 (stereo unspecified),–,–,·,–,·,·
COc1ccc(CCCC(=O)NCc2ccccc2)cc1C,–,–,–,–,–,16µM
CCCN(CCC)CC(O)Cn1cc(/C=C/C(=O)c2cccs2)c2ccccc21 (stereo unspecified),?,?,–,–,–,–
Cc1cc(Cc2cc(C)cc(C(C)(C)C)c2O)c(O)c(Cc2cc(C)cc(C(C)(C)C)c2O)c1,·,·,–[13.5 µM],·,·,–
C[C@@H]1C(c2cccc(Cl)c2)=NN(c2ccc(Br)cc2)[C@H]1C(=O)N1CCOC1=O,14.1µM[quencher],?,?,–,·,?
COC(=O)c1cc(NCc2ccc3c(c2)OCO3)ccc1N1CCOCC1,–,?,14.1µM,–,–,–
O=C(CN1CCN(Cc2ccc(Cl)cc2)CC1)N/N=C/C=C/c1ccccc1[N+](=O)[O-],–,–,?,–,–,–
Cc1c2c(nc3c(C(=O)NC4CC4)cnn13)CCCC2,–,–,–,–,–,20µM
CCC(=O)c1ccc2c(c1)OCCO2,–,–,·,–,–,·
C=CCOC(=O)C1=C(C)NC(SC)=C(C#N)C1c1cccs1 (stereo unspecified),–,–,?,–,–,–
Cn1c(SCc2nnc3n2CCCCC3)nc2ccccc21,–,–,–,–,–,25.1µM
O=C(NC(=S)Nc1ccccc1Cl)c1csnn1,–,15.8µM,4.47µM,?,–,?
CNc1ccc(/C=C(\CCC(=O)O)c2nc3ccccc3s2)cc1[N+](=O)[O-],?,3.2µM,?,–,–,–
O=C(O)c1cccnc1Cl,–,–,–,–,–,–
CCOC(=O)c1c(C)[nH]c(C)c1C(=O)CSc1nc2ccccc2c(=O)n1-c1ccc(Cl)cc1,?,–,?,–,?,–
O=C(c1ccco1)N1CCN(C(=O)c2sccc2-c2ccccc2)CC1,–,–,12.6µM,–,–,–
N[C@@H](CO)C(=O)NNCc1ccc(O)c(O)c1O,·,·,?,·,7.9µM,–
Cc1nn(C)c(C)c1N=Cc1c(O)ccc2ccccc12,–,?,–,–,–,–
O=C(c1ccc(CS(=O)c2ccccc2Cl)o1)N1CCN(c2cccc(C(F)(F)F)c2)CC1 (stereo unspecified),–,–,·,–,·,·
CC1CC2=C(NC(=S)NC2c2ccccc2F)/C(=C/c2ccccc2F)C1 (stereo unspecified),–,–,0.562µM,–,–,·
COc1ccc(-c2nc3ccccc3c(=O)n2CCCN2CCOCC2)cc1,–,–,–,–,–,–
O=c1cc(-c2cccc(-c3ccc(C(F)(F)F)cc3)c2)c2cc3c(cc2o1)OCO3,–,–,?,–,·,–
SMILES,Tau fluor counter,Tau fibril ThT,ALDH1A1 inh,Tau FP inhib,JMJD2E inh,HPGD block
COc1ccccc1Nc1nc(-c2cccc(N3C(=O)c4ccccc4C3=O)c2)cs1,?,?,?,–,–,–
COc1cccc(-n2c(COc3ccc(C)cc3)nnc2SCC(=O)O)c1,–,–,–,–,–,25.1µM
O=C(NCC(c1cccnc1)N1CCN(c2ccccc2F)CC1)c1ccc(F)cc1 (stereo unspecified),–,–,·,–,·,·
O=C1c2ccccc2C(=O)N1CCCCN(C(=O)c1cc2ccccc2oc1=O)c1ccc(Cl)cc1,–,–,7.94µM,–,–,–
CCCCCCn1cnc2c(oc3nc4c(cc32)CCCC4)c1=O,–,?,3.55µM,–,–,–
CC(C)OC(=O)c1ccc(NC(=O)Cn2c(-c3nonc3N)nc3ccccc32)cc1,–,–,22.4µM,?,–,–
COC(=O)c1ccc(NC(=O)C(=O)NCCc2csc(-c3ccc(F)cc3)n2)cc1,–,–,·,–,·,·
CC(=O)O[C@@]1(C(C)=O)CCC2C3CC(C)C4=CC(=O)CC[C@@]4(C)C3CC[C@]21C (stereo partly specified),–,–,–,–,–,–
c1cc2c3c(cccc3c1)NC1(CCCCCC1)N2,?,?,3.16µM,–,3.55µM,?
COc1ccc(N=Nc2c(N)n[nH]c2N)cc1,–,14µM,–,–,–,·
